Rows were chosen to be rich in hits. Some 10% of all compounds tested hit in one or more screens of this group.
HP1b chromo inh – blocks HP1-beta chromodomain binding to methylated histone tails | P83916 | AlphaScreen HP1-beta / biotin-H3K9me3 peptide binding | Potency, µM (series often up to 114 µM), hits mostly inhibitors | hit rate 0.56% among 390,000; also: nearly all actives have a fitted effect of over 70% in size
Target sequence (P83916 whole entry, looked up): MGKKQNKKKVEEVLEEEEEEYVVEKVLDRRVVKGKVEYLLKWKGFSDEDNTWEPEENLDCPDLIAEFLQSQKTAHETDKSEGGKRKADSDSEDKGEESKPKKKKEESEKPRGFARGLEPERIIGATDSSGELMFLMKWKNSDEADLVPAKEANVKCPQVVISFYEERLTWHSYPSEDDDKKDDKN
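HP1-beta protein (50 nM final) preincubated 30 min at room temperature with biotinylated H3(1-18)K9me3 peptide (50 nM) in PBS pH 7.4, 0.01% Tween-20, then compound added for 30 min. AlphaScreen streptavidin donor/nickel chelate acceptor beads (10 ug/mL final), 30 min dark, luminescence read.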
G9a inh – blocks human histone lysine methyltransferase G9a | Q96KQ7 | G9a H3K9 monomethylation, AlphaScreen, 2 h | Potency, µM (highest dose often 102 µM), most hits filed as inhibitors | hit rate 8.8% among 350,000 | AID 504332; also: nearly all actives have a fitted effect of over 75% in size
Target sequence (Q96KQ7 913-1193 limits assumed): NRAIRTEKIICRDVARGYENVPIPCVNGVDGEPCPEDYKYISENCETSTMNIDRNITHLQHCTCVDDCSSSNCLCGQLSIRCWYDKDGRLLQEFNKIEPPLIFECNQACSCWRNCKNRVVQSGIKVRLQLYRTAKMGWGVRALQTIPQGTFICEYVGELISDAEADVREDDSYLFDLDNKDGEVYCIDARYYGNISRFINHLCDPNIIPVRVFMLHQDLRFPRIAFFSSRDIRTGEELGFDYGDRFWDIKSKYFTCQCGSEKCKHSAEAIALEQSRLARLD
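Enzyme 20 nM + cpd, 15 min RT; add b-H3K9 pep 500 nM / SAM 20 uM; 2 h RT; anti-H3K9me1 Ab 0.5 ug/mL + SA donor / anti-rabbit acceptor beads 20 ug/mL each, 10 min; AlphaScreen read.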
JMJD2A Tudor – blocks the human JMJD2A Tudor domain. O75164. AlphaScreen JMJD2A-Tudor / H3K4me3 peptide binding. Potency, µM (titrated, usually from 114 µM), actives largely listed as inhibitors. hit rate 4.4% among 390,000; also: nearly all actives have a fitted effect of over 50% in size
BAZ2B inh – BAZ2B (human) inhibition; AlphaScreen BAZ2B-H3K14Ac peptide displacement; Potency, µM (top dose mostly 114 µM), most hits filed as inhibitors; hit rate 4.4% among 360,000; also: nearly all actives have a fitted effect of over 60% in size
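AlphaScreen displacement of biotin-H3(5-23)K14Ac peptide (50 nM final) from BAZ2B (50 nM final) in PBS pH 7.4, 0.01% Tween-20; complex preformed 30 min RT, then compounds (top 110 uM) 30 min RT, beads 20 min dark.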
L3MBTL1 inh – L3MBTL1 (human) inhibition | Q9Y468 | AlphaScreen L3MBTL1–H3K9me1 peptide binding | Potency, µM (titrated, usually from 57.1 µM), usual class: inhibitors | hit rate 0.66% among 230,000 | AID 485360; also: nearly all actives have a fitted effect of over 60% in size
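AlphaScreen proximity signal between nickel-chelate acceptor and streptavidin donor beads (final 10 ug/mL) reports binding of 50 nM L3MBTL1 to 75 nM biotin-H3 K9me1 peptide; complex incubated with compounds 30 min at room temperature; cefsulodin titration as control.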
GLS inh – inhibitors of human glutaminase (GLS) | hit rate 0.21% among 410,000 | O94925 | GLS enzymatic activity, qHTS titration | Potency, µM (titrated, usually from 45.5 µM), actives largely listed as inhibitors
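Glutamate formation by hKGA was monitored fluorometrically using coupled glutamate oxidase, HRP and Amplex Red. Substrate was added as 1 mM L-glutamine solution; incubation was 30 min at RT after an initial read.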
Numbers stand for hits; – = inactive; ? = inconclusive; · = no result shown; [ ] = dose if it differs, or a comment. Calls follow the shape of the dose curve; as a rule, active = well fitted curve in the direction sought with a large enough effect; inconclusive = small, poorly fitted or top-dose-only effect, or another doubt; inactive = no such curve, though single readings can be large; an effect the other way counts as inactive or inconclusive.

SMILES | HP1b chromo inh | G9a inh | JMJD2A Tudor | BAZ2B inh | L3MBTL1 inh | GLS inh
Cc1ccc(C)c(N2CCN(C(=S)Nc3ccc4nc(N5CCOCC5)cc(C)c4c3)CC2)c1 | – | – | – | · | · | –
COC(=O)CCN(C(C)=O)c1ccc(N)cc1 | – | –[12.7 µM] | 50µM | – | · | –
COc1cccc(CSc2nc3n(n2)C(CC(C)C)C(C(=O)Nc2ccccc2C)=C(C)N3)c1 (configuration not stated) | – | – | – | – | · | –
CCN(CC)S(=O)(=O)c1ccc(/C=C/C(=O)OCC(=O)NCc2ccco2)cc1 | ? | · | 31.6µM | · | ? | –
COc1cccc(C(=O)N2CCc3cc(OC)c(OC)cc3C2COc2ccc3c(C)cc(=O)oc3c2)c1 (configuration not stated) | – | – | – | – | · | –
NS(=O)(=O)c1ccc(N=Nc2c[nH]c(=O)c(O)c2)cc1 | 50µM | 11µM | 7.1µM | 7.9µM | ? | –
O=C(N/N=C/c1ccncc1)c1cc([N+](=O)[O-])cc([N+](=O)[O-])c1O | – | ? | 79.4µM | ? | – | ?
COc1ccc(/C=C2/SC(=S)N(NS(=O)(=O)c3ccccc3)C2=O)cc1 | – | ? | ? | – | · | ?
O=C(CSc1nncn1-c1ccccn1)Nc1cccc(Cl)c1 | – | – | – | – | – | –
CCOC(=O)c1ccc(N2C(=O)c3n[nH]c(-c4ccco4)c3C2c2cccc([N+](=O)[O-])c2)cc1 (configuration not stated) | ? | ? | ? | 11.2µM | – | –
CCOc1ccccc1C(=O)N(Cc1ccco1)Cc1ccccc1F | – | – | – | – | · | –
c1ccc(-c2ccccc2OCCCCN2CCCCCC2)cc1 | – | 7.9µM | 22µM | 50µM | – | –
Nc1n[nH]c(N)c1N=Nc1ccc(F)cc1 | – | – | ? | ? | ? | –
CC(C)c1ccc(NC(=O)Cn2cc(S(=O)(=O)Cc3cccc(Cl)c3)c3ccccc32)cc1 | – | – | – | – | · | –
COCCCNC(=O)c1ccc(Cn2c(=O)c3cccn3c3cccnc32)cc1 | – | – | – | – | · | –
CN(C)C(=O)CCc1nc2sc3c(c2c(=O)[nH]1)CCCC3 | – | – | – | – | · | –
CO/N=C/c1ccc(N2CCN(C(=O)c3ccc(Cl)cc3Cl)CC2)c([N+](=O)[O-])c1 | – | 20µM | ? | ? | – | –
CCOC(=O)c1ccccc1NC(=O)CSc1ncc2c(n1)-c1ccccc1N(CC)S2(=O)=O | – | – | – | – | · | –
Cc1cccc(NC(=O)Nc2cccc(C#N)c2)n1 | – | – | – | – | – | –
Cc1ccc2sc(N(CCN(C)C)C(=O)c3ccc(S(=O)(=O)N4CC(C)OC(C)C4)cc3)nc2c1C (configuration not stated) | – | 50µM | ? | ? | · | –
COc1ccc(-c2nnc(SCC(=O)Nc3ccc(C(C)=O)cc3)nc2-c2ccc(OC)cc2)cc1 | – | – | – | – | · | –
COCCCNC(=S)NNC(=S)Nc1cccc(Cl)c1 | – | · | 3.2µM | – | – | –
O=c1c2sc3ccccc3c2n(Cc2ccc(F)cc2)c(=O)n1Cc1ccco1 | – | – | – | – | · | –
CCOc1ccc(NC(=O)CN2CCSc3ccc(S(=O)(=O)N4CCCC4)cc32)cc1 | – | – | – | – | · | –
COc1cccc(-c2ccc(-c3noc(-c4cccs4)n3)c(OC)n2)c1 | – | 1.3µM | – | – | · | –
SMILES | HP1b chromo inh | G9a inh | JMJD2A Tudor | BAZ2B inh | L3MBTL1 inh | GLS inh
C/C(=N\N=C1\NC(=O)CC(C(=O)O)S1)c1ccc(F)cc1 (configuration not stated) | – | – | – | – | – | –
COc1ccc(-c2nn3c(C4CCCCC4)nnc3s2)cc1OC | ? | 10µM | – | – | – | –
Nc1nc(-c2ccccc2Cl)cs1 | ? | · | – | · | · | –
COc1ccc(NC(=O)CNc2ccc(C#N)cc2)cc1 | – | 50µM | – | – | · | –
COc1cc2[nH]c(=S)n(CCCN3CCOCC3)c(=O)c2cc1OC | – | ? | 25µM | – | · | –
CCOC(=O)C1CCN(CC(=O)Nc2cc(S(=O)(=O)N3CCCCC3)ccc2Cl)CC1 | – | – | – | – | – | –
COCCn1c(=S)[nH]c2cc(OC)c(OC)cc2c1=O | – | ? | 89µM | – | – | –
CCc1ccc(CNc2ncnc3onc(-c4ccc(Cl)cc4)c23)cc1 | – | – | – | – | · | –
O=S(=O)(c1ccc2c(c1)CCCN2)N1CCCC1 | – | –[2.33 µM] | – | – | – | –
Cn1c(SCc2ccccc2F)nnc1-c1ccccn1 | – | – | – | 56µM | –[11.4 µM] | –
CSc1ccc(C(=S)N2CCN(Cc3ccccc3)CC2)cc1 | – | 32µM | ? | ? | · | ·
CCC(C(=O)N1CCN(c2ccccc2)CC1)n1c(C)c2cnn(-c3ccccc3)c(=O)c2c1C (configuration not stated) | – | – | – | – | · | –
CCc1cccc(CC)c1NC(=O)c1ccc2c(c1)CCN2S(=O)(=O)c1ccccc1 | – | 2.5µM | – | – | · | –
CC(C(=O)Nc1ncc([N+](=O)[O-])s1)N1C(=O)c2ccccc2S1(=O)=O (configuration not stated) | – | 11.2µM | 20µM | – | – | –
O=C(c1ccc2c(=O)n(CCc3ccccc3)c(=O)[nH]c2c1)N1CCN(C(=O)c2ccco2)CC1 | – | · | – | · | · | ·
S=c1[nH]nc(C2CCCCC2)n1/N=C/c1ccc(Br)cc1 | – | 10µM | – | – | · | –
Cc1ccc(C(=O)CSc2nc(C)cc(=O)[nH]2)cc1 | – | 50.1µM | – | – | – | –
O=C(OCc1ccccc1)N1CCC2CC1c1cc(N3CCCCC3)ccc12 (configuration not stated) | ? | · | 28µM | · | · | –
NC(=O)c1ccc(C[C@H](C(=O)O)N2C(=O)c3ccc(C(=O)O)cc3C2=O)cc1 | · | –[12.7 µM] | ? | – | – | ·

From PubChem BioAssay
